“And” between values parts separate entries of the source, which are not always exact repeats. Identical values can stand only once. A structure can be active in one record and inactive in another. The source made the active and inactive calls. Rule for the calls: active = hit-call score of the fitted dose curve at least 0.9, where 1 is the maximum; inactive = score below 0.9.
Legend:
[1] = read-out: Macrophage colony-stimulating factor (MCSF), CSF1 (gene 1435); assay: BSK_CASM3C_MCSF: BioMAP Diversity Plus: CASM3C Assay for Macrophage colony-stimulating factor (MCSF) Biomarker Activity (AID 2283044); settings: primary human coronary artery smooth muscle cells; actives raise or lower the signal;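 note: M-CSF protein amount quantified by ELISA after 24 h exposure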
[2] = read-out: Low-density lipoprotein receptor (LDLR), LDLR (gene 3949); assay: BSK_CASM3C_LDLR: BioMAP Diversity Plus: CASM3C Assay for Low-density lipoprotein receptor (LDLR) Biomarker Activity (AID 2283045); settings: primary human coronary artery smooth muscle cells; actives raise or lower the signal;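 note: LDLR protein level on the cell surface quantified by ELISA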
[3] = read-out: Monocyte Chemoattractant Protein-1 (MCP1), CCL2 (gene 6347); assay: BSK_CASM3C_MCP1: BioMAP Diversity Plus: CASM3C Assay for Monocyte Chemoattractant Protein-1 (MCP1) Biomarker Activity (AID 2283046); settings: primary human coronary artery smooth muscle cells; actives raise or lower the signal;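 note: MCP-1 level quantified by ELISA 24 h after dosing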
[4] = BSK_CASM3C_Proliferation: Cell Proliferation Assessment in the BioMAP Diversity Plus: CASM3C Assay (AID 2283047); settings: primary human coronary artery smooth muscle cells;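 note: sulforhodamine B total protein stain as relative cell number at 560 nm; sub-confluent cells exposed 48 h before staining; fitted both ways against DMSO so gain or loss of cell number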
[5] = read-out: Monokine induced gamma interferon (MIG), CXCL9 (gene 4283); assay: BSK_CASM3C_MIG: BioMAP Diversity Plus: CASM3C Assay for Monokine induced gamma interferon (MIG) Biomarker Activity (AID 2283048); settings: primary human coronary artery smooth muscle cells; actives raise or lower the signal;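 note: MIG protein level measured by ELISA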
[6] = read-out: serum amyloid A (SAA), SAA1 (gene 6288); assay: BSK_CASM3C_SAA: BioMAP Diversity Plus: CASM3C Assay for serum amyloid A (SAA) Biomarker Activity (AID 2283049); settings: primary human coronary artery smooth muscle cells; actives raise or lower the signal;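 note: SAA protein level quantified by ELISA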
[7] = BSK_CASM3C_SRB: Viability Assessment in the BioMAP Diversity Plus: CASM3C Assay (AID 2283050); settings: primary human coronary artery smooth muscle cells;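 note: total protein by SRB staining as cytotoxicity measure in parallel cultures; cells exposed to compound for 24 h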
[8] = read-out: Thrombomodulin, THBD (gene 7056); assay: BSK_CASM3C_Thrombomodulin: BioMAP Diversity Plus: CASM3C Assay for Thrombomodulin Biomarker Activity (AID 2283051); settings: primary human coronary artery smooth muscle cells; actives raise or lower the signal;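 note: thrombomodulin protein level measured by ELISA 24 h after dosing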
[9] = read-out: Tissue Factor, F3 (gene 2152); assay: BSK_CASM3C_TissueFactor: BioMAP Diversity Plus: CASM3C Assay for Tissue Factor Biomarker Activity (AID 2283052); settings: primary human coronary artery smooth muscle cells; actives raise or lower the signal;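 note: cell surface tissue factor protein level read by ELISA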
[10] = read-out: Interferon-gamma inducible Protein 10 (IP10), CXCL10 (gene 3627); assay: BSK_hDFCGF_IP10: BioMAP Diversity Plus: hDFCGF Assay for Interferon-gamma inducible Protein 10 (IP10) Biomarker Activity (AID 2283053); settings: primary human foreskin fibroblasts; actives raise or lower the signal
Procedure, shortened: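 ELISA read-out of IP-10 (CXCL10) from primary human skin fibroblasts, 24 h after compound addition. Gain or loss of signal versus DMSO baseline, bidirectional curve fitting.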

[11] = read-out: Urokinase-type plasminogen activator receptor (uPAR), PLAUR (gene 5329); assay: BSK_CASM3C_uPAR: BioMAP Diversity Plus: CASM3C Assay for Urokinase-type plasminogen activator receptor (uPAR) Biomarker Activity (AID 2283054); settings: primary human coronary artery smooth muscle cells; actives raise or lower the signal;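 note: cell-surface uPAR protein level quantified by ELISA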
[12] = read-out: Vascular cell adhesion molecule 1 (VCAM1), VCAM1 (gene 7412); assay: BSK_CASM3C_VCAM1: BioMAP Diversity Plus: CASM3C Assay for Vascular cell adhesion molecule 1 (VCAM1) Biomarker Activity (AID 2283055); settings: primary human coronary artery smooth muscle cells; actives raise or lower the signal;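 note: VCAM-1 protein level quantified by ELISA on the cells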
[13] = read-out: Collagen III, COL3A1 (gene 1281); assay: BSK_hDFCGF_CollagenIII: BioMAP Diversity Plus: hDFCGF Assay for Collagen III Biomarker Activity (AID 2283056); settings: primary human foreskin fibroblasts; actives raise or lower the signal
Procedure, shortened: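 Cells: human foreskin fibroblasts, primary. Dosing followed by 24 h incubation, then ELISA for collagen III. Both increases and decreases scored relative to DMSO.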

[14] = read-out: Epidermal growth factor receptor (EGFR), EGFR (gene 1956); assay: BSK_hDFCGF_EGFR: BioMAP Diversity Plus: hDFCGF Assay for Epidermal growth factor receptor (EGFR) Biomarker Activity (AID 2283057); settings: primary human foreskin fibroblasts; actives raise or lower the signal
Procedure, shortened: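 ELISA readout of EGFR on human dermal fibroblasts (primary foreskin cells), 24 h post-dosing; bidirectional curve fit vs DMSO baseline, gain or loss of signal scored.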

[15] = read-out: Interleukin-8 (IL8), CXCL8 (gene 3576); assay: BSK_hDFCGF_IL8: BioMAP Diversity Plus: hDFCGF Assay for Interleukin-8 (IL8) Biomarker Activity (AID 2283058); settings: primary human foreskin fibroblasts; actives raise or lower the signal
Procedure, shortened: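 IL-8 levels from compound-treated primary human fibroblasts were read by ELISA at 24 h, with DMSO serving as baseline for bidirectional fitting.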

[16] = BSK_hDFCGF_Proliferation: Cell Proliferation Assessment in the BioMAP Diversity Plus: hDFCGF Assay (AID 2283059); settings: primary human foreskin fibroblasts;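 note: curves fitted for both rise and fall of signal versus DMSO baseline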
Procedure, shortened: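 Total protein read at 560 nm after 0.1% SRB staining of TCA-fixed human skin fibroblasts, […]. Activity is fitted in both directions relative to DMSO as baseline.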

[17] = read-out: Macrophage colony-stimulating factor (MCSF), CSF1 (gene 1435); assay: BSK_hDFCGF_MCSF: BioMAP Diversity Plus: hDFCGF Assay for Macrophage colony-stimulating factor (MCSF) Biomarker Activity (AID 2283060); settings: primary human foreskin fibroblasts; actives raise or lower the signal
Procedure, shortened: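 M-CSF levels, determined by ELISA, are taken at 24 h after dosing human skin fibroblasts. Responses in either direction are fitted with DMSO serving as the baseline.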

[18] = BSK_hDFCGF_SRB: Viability Assessment in the BioMAP Diversity Plus: hDFCGF Assay (AID 2283061); settings: primary human foreskin fibroblasts;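 note: cells exposed to compound for 24 h before the read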
Procedure, shortened: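 Cells were dosed with test chemical, cultured 24 h, fixed with 10% TCA, then stained with 0.1% SRB and read at 560 nm. The fibroblasts were human foreskin primary cells, and DMSO served as baseline.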

[19] = read-out: TIMP metallopeptidase inhibitor 1 (TIMP1), TIMP1 (gene 7076); assay: BSK_hDFCGF_TIMP1: BioMAP Diversity Plus: hDFCGF Assay for TIMP metallopeptidase inhibitor 1 (TIMP1) Biomarker Activity (AID 2283062); settings: primary human foreskin fibroblasts; actives raise or lower the signal
Procedure, shortened: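 Fibroblasts from human foreskin are treated with test chemical and harvested at 24 h. TIMP-1 is quantified by ELISA, and gain or loss of signal is scored against DMSO.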

[20] = read-out: Monokine induced gamma interferon (MIG), CXCL9 (gene 4283); assay: BSK_hDFCGF_MIG: BioMAP Diversity Plus: hDFCGF Assay for Monokine induced gamma interferon (MIG) Biomarker Activity (AID 2283063); settings: primary human foreskin fibroblasts; actives raise or lower the signal
Procedure, shortened: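 MIG signal, determined by ELISA, reflects 24 h chemical exposure of human skin primary fibroblasts. DMSO serves as negative control and baseline.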

Measured: AC50

COc1ccc2nc(N)sc2c1
inactive: all assays above

CCCCC(CC)COC(=O)c1ccccc1O (stereo not given)
active: [10] 16.4 µM | [13] 6.81 µM | [16] 7 µM | [17] 13.2 µM | [18] 14.4 µM | [19] 12.8 µM | [20] 15 µM
inactive: all other assays above

COCc1c(C(C)C)nc(C(C)C)c(/C=C/[C@@H](O)C[C@@H](O)CC(=O)O)c1-c1ccc(F)cc1
active: [4] 56 nM | [8] 7.77 nM | [9] 0.00777 µM | [16] 0.0803 µM | [18] 0.32 µM
not listed: [15]
inactive: all other assays above

CCO[Si](CCCN=C=O)(OCC)OCC
inactive: all assays above

C=CCOCC(O)CCl (stereo not given)
inactive: all assays above

CN1C(=O)N(C)C(O)C1O (stereo not given)
inactive: [1] | [2] | [3] | [4] | [5] | [6] | [7] | [8] | [9] | [10] | [11] | [12] | [13] | [14] | [15] | [16] | [17] | [18] | [19] | [20]
active: [12] 179 nM

CCCCNc1ccc(NCCCC)c2c1C(=O)c1ccccc1C2=O
active: [13] 3.46 µM
inactive: all other assays above

CCOC(=O)c1ccccc1C(=C1C=C(Br)C(=O)C(Br)=C1)c1cc(Br)c(O)c(Br)c1
active: [3] 17.4 µM and 20 µM | [4] 20.3 µM and 22.1 µM | [5] 19.4 µM and 22.2 µM | [8] 15.8 µM and 20.4 µM | [10] 3.65 µM and 3.77 µM | [12] 19.4 µM and 23.1 µM | [13] 3.29 µM and 3.26 µM | [15] 8.71 µM and 8.48 µM | [16] 3.46 µM and 3.43 µM | [17] 5.09 µM and 3.85 µM | [19] 3.75 µM and 3.67 µM | [20] 3.85 µM and 3.76 µM
inactive: [1] | [2] | [6] | [7] | [9] | [11] | [14] | [18]

S=C(NC1CCCCC1)NC1CCCCC1
active: [8] 20000 nM
inactive: all other assays above

Reference: PubChem BioAssay (EPA / NIEHS)
